Assay outcomes deposited in PubChem by National Center for Advancing Translational Sciences (NCATS).
A selection: hits, their analogues and other compounds. The true share with any hit is near 19%.
IL1B secr inh = qHTS for Inhibitors of Inflammasome Signaling: IL-1-beta AlphaLISA Primary Screen. THP-1 LPS/ATP IL-1B secretion, AlphaLISA, 16 h; active compounds read low. activity change, % at 57.5 µM. actives 4.7% (n = 360,000). AID 743279, 2014; in the data active = activity change below about -50%; inconclusive = mostly about -30% to -49%
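THP-1 cells pretreated 1 hr with compounds (up to 57.5 uM final), then stimulated with LPS (250 ng/mL final) plus ATP (1.25 mM final); secreted IL-1B measured by AlphaLISA after 16 hr, decreased signal indicating inhibition.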
DT40 TDP1 no CPT = qHTS for Inhibitors of human tyrosyl-DNA phosphodiesterase 1 (TDP1): qHTS in cells in absence of CPT; DT40 Tdp1-/- hTDP1 cells, no CPT, ATP luminescence, 48 h; Potency, µM (top dose mostly 46.2 µM), hits mostly inhibitors; actives 15% (n = 420,000); AID 686978, 2013; note: nearly all actives have a fitted effect of over 55% in size
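Camptothecin absent (DMSO only). Human TDP1-complemented DT40 knockout cells, 400 cells/well, 37 °C for minimum 48 hr; ATP measured via CellTiter-Glo, 30 min dark incubation, luminescence.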
TDP1 cell CPT = qHTS for Inhibitors of human tyrosyl-DNA phosphodiesterase 1 (TDP1): qHTS in cells in presence of CPT. AID 686979, 2013. chicken DT40 Tdp1-/-;hTDP1 cells + 20 nM CPT, ATP luminescence, 48 h. Potency, µM (highest dose often 46.2 µM), actives largely listed as inhibitors. actives 12% (n = 420,000); note: nearly all actives have a fitted effect of over 55% in size
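Chicken DT40 Tdp1-/- cells stably complemented with human TDP1 were seeded at 400 cells/well in medium containing 20 nM camptothecin, exposed to pin-transferred compounds, and grown at 37 °C for at least 48 hr. Viability was read as ATP luminescence.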
TDP1 block = qHTS Assay for Inhibitors of Tyrosyl-DNA Phosphodiesterase (TDP1); Tyrosyl-DNA phosphodiesterase 1 (Homo sapiens), Q9NUW8; recombinant TDP1, AlphaScreen DNA substrate cleavage; Potency, µM (highest dose often 130 µM), actives largely listed as inhibitors; actives 0.28% (n = 350,000); AID 485290, 2010; note: nearly all actives have a fitted effect of over 40% in size
Target sequence (Q9NUW8 whole entry, looked up): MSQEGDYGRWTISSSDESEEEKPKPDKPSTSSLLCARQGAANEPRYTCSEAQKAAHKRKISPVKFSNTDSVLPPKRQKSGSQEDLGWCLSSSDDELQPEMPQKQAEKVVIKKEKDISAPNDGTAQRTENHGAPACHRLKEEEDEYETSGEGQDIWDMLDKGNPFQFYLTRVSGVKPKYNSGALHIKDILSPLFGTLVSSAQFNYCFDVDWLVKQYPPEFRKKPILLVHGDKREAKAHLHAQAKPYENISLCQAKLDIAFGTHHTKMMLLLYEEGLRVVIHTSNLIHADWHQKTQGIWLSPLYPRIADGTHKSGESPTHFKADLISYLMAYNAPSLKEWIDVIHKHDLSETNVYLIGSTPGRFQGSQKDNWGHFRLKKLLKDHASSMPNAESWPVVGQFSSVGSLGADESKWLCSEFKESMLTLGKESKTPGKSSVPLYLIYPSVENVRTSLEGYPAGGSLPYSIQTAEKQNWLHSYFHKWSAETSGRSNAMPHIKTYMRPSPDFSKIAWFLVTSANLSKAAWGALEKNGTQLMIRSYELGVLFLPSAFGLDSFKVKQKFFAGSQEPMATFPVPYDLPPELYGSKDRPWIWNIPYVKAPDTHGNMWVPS
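Compounds were preincubated with Tdp1 (1 nM final) for 15 min at room temperature before substrate (15 nM final) started a 5 min reaction; beads (10 ug/ml final) were then added for 10 min before AlphaScreen detection.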
HepG2 tox = qHTS for Inhibitors of TGF-b: Cytotox Counterscreen; HepG2 CAGA-GFP viability, ATP luminescence, 18 h; Potency, µM (titrated, usually from 46.1 µM), usual class: cytotoxic; actives 0.76% (n = 410,000)
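CellTiter-Glo luminescence gave cytotoxicity after 18 hours at 37 degrees C. The cells were HepG2 CAGA-GFP in 1% FBS DMEM, stimulated with 500 pg/mL TGF-beta after compound addition. %Activity was normalised to no-cell wells (complete cell-killing) and DMSO (no toxicity), and curves were fitted and classified.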
TGFb SMAD3 inh = qHTS for Inhibitors of TGF-b | HepG2 CAGA-GFP TGF-b/SMAD3 reporter, GFP fluorescence, 18 h; TGF-beta stimulated, 500 pg/mL final | Potency, µM (titrated, usually from 46.1 µM), actives largely listed as inhibitors | actives 1.2% (n = 410,000) | AID 588855, 2011; note: nearly all actives have a fitted effect of over 65% in size
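GFP signal (ex488/em500-530) from TGF-beta-stimulated HEPG2 CAGA-GFP cells, 500 pg/mL final, 18 h at 37 degrees C in DMEM plus 1% FBS, normalized to unstimulated and DMSO-stimulated controls.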
A number is an active result; n = inactive; u = inconclusive; x = no result given; ! = not confirmed by another sample; [ ] = another dose, or the depositor's remark. Unless noted, calls come from the whole dose curve; as a rule, active = well fitted curve in the direction sought with a large enough effect; inconclusive = small, poorly fitted or top-dose-only effect, or another doubt; inactive = no such curve, though single readings can be large; an effect the other way counts as inactive or inconclusive.

SMILES	IL1B secr inh	DT40 TDP1 no CPT	TDP1 cell CPT	TDP1 block	HepG2 tox	TGFb SMAD3 inh
COc1ccc2nc(Sc3c([N+](=O)[O-])nc(C)n3Cc3ccccc3)[nH]c2c1	-80.2	23.1µM	18.4µM	n	n	u
Cc1ccc(CCNC(=O)c2c(C)oc3ncnc(N4CCOCC4)c23)cc1	x	n	n	n	n	n
Cc1ccc(N(CCCCN2C(=O)c3ccccc3C2=O)C(=O)c2cccc([N+](=O)[O-])c2)cc1	n	16.4µM	u	n	n	n
CC(=O)c1cccc(Nc2c3c(nc4nc(-c5cccs5)nn24)CCCC3)c1	x	18.4µM	u	n	n	u
CCC(C)c1ccc(O)c(NC(=S)NC(=O)c2cccs2)c1 (stereo not drawn)	n	23.1µM	13µM	x	n	u
CCOC(=O)C1=C(O)/C(=C/c2cccc(OC)c2O)N=C1C	n	n	u	n	n	n
C=CCSC1=N/C(=C\c2cccnc2)C(=O)N1c1ccc(OC)cc1	n	u	n	n	n	n
COc1ccc(CN(CCC(c2ccco2)C(C)C)C(C)=O)cc1OC (stereo not drawn)	n	u	u	n	n	n
COc1ccc(N(C(=O)c2cccc(C)c2)S(=O)(=O)c2ccc(C)cc2)cc1	x	u	18µM	n[12.3 µM]	n	n
COc1ccccc1-c1nnc(SCC(=O)c2ccc(Cl)cc2)n1-c1ccccc1	x	x	x	n	n	u
CCN(CC)S(=O)(=O)c1ccc2c(c1)c(=O)c(C(=O)NCc1ccccc1Cl)cn2C	x	7.3µM	9.2µM	n	5.6µM	n
Cc1ccc(NC(=S)N2CCC(c3ccc(C)cc3)C2)cc1 (stereo not drawn)	n	u	u	n	n	n
COc1ccc(-c2c(-c3ccccc3OC)sc3ccccc23)cc1OC	n	n	u	x	n	n
CC(C)COc1ccc(C(=O)Nc2cc(-c3ccccc3)no2)cc1	x	u	u	n	n	n
O=c1c(-c2ccc(F)cc2)nc2cnc(N3CCNCC3)nc2n1-c1ccccc1	x	u	14.6µM	x	x	x
CCCN(C(=O)c1cc(S(=O)(=O)N(C)c2ccccc2OC)ccc1C)C1CCS(=O)(=O)C1 (stereo not drawn)	n	n	u	x	n	n
CC(C)CC(=O)N1c2nc(C(C)C)nn2C2(CCCCC2)[C@@H]2CCCC[C@@H]21	x	u	n	n	n	n
CCc1ccc(NC(=O)C2CCN(S(=O)(=O)c3c(C)noc3C)CC2)cc1	n	18.4µM!	u	n	n	n
Cc1cc(C)c(S(=O)(=O)/N=C2\C=C(NS(=O)(=O)c3ccccc3)C(=O)c3ccccc32)c(C)c1	n	n	u	x	n	n
COCCCNC(=O)C[C@H]1C[C@H](C(=O)N2CCOCC2)[C@@]2(CCC3CCCC3)c3[nH]c4cc(CCC(=O)N(C)C)ccc4c3CCN2C1=O	n	n	n	n	n	n
CC(C)(C)C1=CC(=Nc2ccccc2N)C=C(C(C)(C)C)C1=O	-113	u	u	n	n	u
O=C1/C(=C/c2ccccc2Cl)SC(=S)N1CCC(=O)N1CCCCC1CCO (stereo not drawn)	u	10µM	16µM	n	n	u
COc1ccccc1OCC(=O)NNC(=O)C1CCN(c2ncnc3sc(C)c(C)c23)CC1	n	13µM	u	n	n	u
CCOc1ccc(CC(=O)NC2CC(=O)N(c3ccc4c(c3)OCCO4)C2)cc1 (stereo not drawn)	x	n	n	n	n	n
Cc1ccc(C)c(S(=O)(=O)c2nnn3c2nc(NCc2ccc4c(c2)OCO4)c2sccc23)c1	x	u	18µM	n	n	n
SMILES	IL1B secr inh	DT40 TDP1 no CPT	TDP1 cell CPT	TDP1 block	HepG2 tox	TGFb SMAD3 inh
CCn1c2ccccc2c2cc(NC(=O)c3cccc(OC)c3OC)ccc21	n	4.1µM	8.2µM	n	n	n
CCN(CC)S(=O)(=O)c1ccc2nc(CCl)[nH]c2c1	-82	u	26µM	n	n	n
Fc1ccc(NC(=S)N2CCc3ccccc3C2)c(F)c1	n	n	n	n	n	n
COc1cc(CNC(=O)c2cnc3c(-c4cccc(C)c4)c(C)nn3c2C)cc(OC)c1OC	x	16µM	12µM	n	n	n
CC(C)c1ccc(N2C(=O)CS(=O)(=O)C23C(=O)N(Cc2cccc(F)c2)c2ccccc23)cc1 (stereo not drawn)	x	u	u	n	n	n
CCCN(CCC)CCCNC(=O)Cn1ncc2c3ccccc3n(Cc3ccc(F)cc3)c2c1=O	x	21µM	18µM	n	n	n
Cn1c(=O)c2c(-c3ccccc3)n(-c3ccccc3F)cc2n(C)c1=O	n	13µM	15µM	x	n	u
